Assay results taken from PubChem BioAssay AID1662 (Broad Institute, 2009).
In all, about 300,000 compounds went through this assay and about 4,000 (1.3%) were called active.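 Rule for the calls: active = mean replicate score, as percent of positive control median, at least 50; inconclusive = mean below 50 but one replicate at or above 50; inactive = mean and every replicate below 50.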 The list comes from a sample in which actives are over-represented; it also holds similar structures and randomly drawn compounds.

assay: S. pyogenes SKKanGAS growth inhibitors in kanamycin, primary screen, streptokinase expression inhibitor project, SKKanGAS strain, BacTiter-Glo luminescence (AID 1662); details: 6 h, at 7.5 µM, active compounds read high;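 note: strain carries kanamycin resistance gene driven by streptokinase promoter and grows in 40 µg/ml kanamycin; loss of luminescence reflects streptokinase promoter inhibition or plain growth inhibition; 0% = median of DMSO wells and 100% = positive control at its reference dose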

Structure (SMILES) | inhibition
O=C(Nc1ccc2nc3n(c(=O)c2c1)CCCCC3)c1ccccc1Cl | -2.99% (inactive)
COc1cc(OC)c(OC)cc1CN1CCN(C(=O)c2cccc3ccccc23)CC1 | -1.09% (inactive)
CCC(=C/c1sc2ccc3ccccc3c2[n+]1C)/C=C1\Sc2ccc3ccccc3c2N1C | 69.5% (active)
COc1ccc(Nc2ncnc3sc(-c4ccccc4)cc23)c(OC)c1 | 17.7% (inactive)
NC1=NC(=O)C(Cc2cccc(Cl)c2Cl)S1 (stereo not drawn) | -7.45% (inactive)
NS(=O)(=O)c1ccc(CCNC(=O)CN2C(=O)c3ccccc3S2(=O)=O)cc1 | -2.59% (inactive)
COc1cccc(NC(=O)C2C(c3ccccc3)C2(Cl)Cl)c1 (stereo not drawn) | 31.8% (inactive)
COc1ccc2c(c1)CC[C@@H]1[C@@H]2CC[C@]2(C)C(=O)CC[C@@H]12 | -7.32% (inactive)
Cc1ccc(Nc2nc(-c3ccc(O)cc3O)cs2)nc1 | 20.8% (inactive)
COCc1c(C(=O)OCc2c(C)noc2C)oc2ccccc12 | 2.6% (inactive)
CC(=O)Nc1cccc(C(=O)OCC(=O)Nc2nnc(-c3ccccc3)o2)c1 | 13.3% (inactive)
CCc1c(O)cc2n(c1=O)-c1ccccc1C2(C)C | 17.4% (inactive)
CCOCCCNc1nc(-c2ccccc2)nc2ccccc12 | -2.19% (inactive)
O=C(OCc1ccc(Br)cc1)c1cccc(-c2nnc(-c3ccccc3)o2)c1 | 7.23% (inactive)
CCOC(=O)c1cc(-c2ccc(F)cc2)n(CC(=O)NCc2ccccn2)c1C | -1.39% (inactive)
N/C(=N/O)c1cccn1Cc1ccccc1[N+](=O)[O-] | 0.341% (inactive)
CCCN(CC(=O)Nc1ccccc1OC)C(=O)CCC(=O)c1ccc(F)cc1 | -6.42% (inactive)
CCCCc1nc(NCc2ccccc2)c(C#N)c2c1CCCC2 | 60% (active)
COc1ccccc1-c1nnc(NC(=O)c2ccc3ncsc3c2)o1 | 20% (inactive)
OC(COc1cccc2ccccc12)CN1CCN(c2ccccn2)CC1 (stereo not drawn) | 13.1% (inactive)
CCOCCCNC(=S)N1CCC(NC(=O)C2CCCCC2)CC1 | -0.571% (inactive)
O=C(NCC(=O)N1CCN(c2ccccc2O)CC1)c1ccc2ccccc2c1 | 11.7% (inactive)
CCOc1ccccc1Nc1ccc2nonc2c1[N+](=O)[O-] | -0.208% (inactive)
COc1cc(/C=N/Nc2nc3ccccc3s2)ccc1O | -7.58% (inactive)

Structure (SMILES) | inhibition
CCOC(=O)N1CCN(S(=O)(=O)c2ccc(OC)cc2)CC1 | -0.833% (inactive)
O=C(COC(=O)CSc1nnc(-c2ccc(Cl)cc2)o1)Nc1cc(Cl)cc(Cl)c1 | 3.37% (inactive)
Nc1c(Cl)cc(-c2csc(N3CCCC3c3nc4cc(Cl)c(Cl)cc4n3CCOCCO)n2)cc1Cl (stereo not drawn) | 62.1% (active)
Cn1nnc(NC(=S)NC(=O)c2ccccc2)n1 | -0.537% (inactive)
O=C(O)c1ccc(Cn2c(=S)[nH]c3cc(Cl)ccc3c2=O)cc1 | 9.12% (inactive)
O=C(CSc1nc(O)c(Cc2ccccc2)c(=O)[nH]1)Nc1nc2c(s1)CCCC2 | 28.8% (inactive)
Cn1sc(NC(=O)c2ccccc2)nc1=O | 1.73% (inactive)
COc1ccccc1CNS(=O)(=O)c1cc2c3c(c1)CCC(=O)N3CCC2 | -8.56% (inactive)
CC(C)Cn1c(CCC(=O)O)ccc1-c1cccs1 | -8.87% (inactive)
NC(=O)c1nsc(C(=O)N(CC(=O)NCc2ccc(F)cc2)Cc2ccco2)c1N | 0.443% (inactive)
CC(=O)Oc1ccc(-c2cccc(C(=O)N3CCCCC3)c2)cc1 | -5.29% (inactive)
Cc1cc(Cl)c2oc(C(=O)NC(C)c3ccncn3)c(C)c2c1 (stereo not drawn) | -5.52% (inactive)
c1ccc(-c2oc3ncnc(N4CCOCC4)c3c2-c2ccccc2)cc1 | -2.29% (inactive)
Cc1cc(C)c2nc(-c3cccnc3)cc(C(=O)Nc3ccc(S(=O)(=O)Nc4onc(C)c4C)cc3)c2c1 | 64.7% (active)
O=C1Cc2ccccc2Sc2ccc(Cl)cc21 | 75% (active)
Cc1cc(C)cc(N(CCC#N)C(=O)CN2C(=O)NC3(CCCC3)C2=O)c1 | -1.7% (inactive)
CNC(=S)N/N=C/c1cn(Cc2ccc(C)cc2)c2ccccc12 | 53.8% (active)
C=CCSc1nc2c(c(=O)[nH]c(=O)n2C)n1Cc1ccccc1 | -11.2% (inactive)
COc1c(O)cc2oc(-c3ccc(O)c(O)c3)cc(=O)c2c1O | 3.54% (inactive)
Cc1nc2nc(C)c(NS(=O)(=O)c3ccc(C(C)(C)C)cc3)c(=O)n2[nH]1 | 19.7% (inactive)
CCN1CC(CN(C)Cc2nc(-c3ccc(Cl)cc3)no2)CC1=O (stereo not drawn) | 1.31% (inactive)
COc1ccc(-c2cc(=O)oc3cc(OC(C)C(=O)Nc4ccc(CN5CCOCC5)cc4)ccc23)cc1 (stereo not drawn) | 15.3% (inactive)
NC(=O)c1ccc(NC(=O)COC(=O)c2c3c(nc4ccccc24)/C(=C\c2ccc4c(c2)OCO4)CCC3)cc1 | 64% (active)
Cc1ccc(NS(=O)(=O)c2ccc(C)c(NC(=O)COc3ccc4ccccc4c3)c2)c(C)c1 | 29.6% (inactive)

Structure (SMILES) | inhibition
Cc1ccc(CS(=O)(=O)c2ncc(Cl)c(C(=O)Nc3nnc(C)s3)n2)cc1 | 2.36% (inactive)
CO/N=C(\C(=O)N[C@@H]1C(=O)N2C(C(=O)O)=C(COC(C)=O)CS[C@H]12)c1csc(N)n1 (stereo in doubt) | 33% (inactive)
COCCCNC(=O)CSc1nc2ccc(N3CCOCC3)cc2c(=O)n1CCc1ccccc1 | 34.6% (inactive)
COc1ccc2nc(Nc3nc4ccc(NC(C)=O)cc4s3)sc2c1 | 54.9% (active)
CC(C)NC(=S)NN=C1CCCCCCCCCCC1 | 63.8% (active)
OC(CNCC1CCCO1)Cn1c2ccc(Br)cc2c2cc(Br)ccc21 (stereo not drawn) | 52.3% (active)
Cc1ccc(C)c(NC(=S)NNC(=O)c2csc(C)c2)c1 | -5.04% (inactive)
Oc1cccc2ccc(/C=C/c3ccc(Br)s3)nc12 | 77.1% (active)
CCOC(=O)C1CCN(C(=O)COC(=O)C2CCN(S(=O)(=O)c3ccc4c(c3)OCCO4)CC2)CC1 | 19.6% (inactive)
Cc1cccc(NC(=O)Nc2nnc(-c3ccccc3)o2)c1 | 15% (inactive)
Cc1[nH]n(-c2ccc(Cl)cc2)c(=O)c1/C=N/n1c(C)nc2ccccc2c1=O | 69.1% (active)
Cc1nc(NNC(=O)c2ccccc2)cc(-c2ccccc2)n1 | -2.12% (inactive)
COC(=O)c1cc(CNC(=O)CC(C)c2ccccc2)ccc1OC (stereo not drawn) | -1.27% (inactive)
COc1cc2ccccc2cc1C(=O)Nc1ccc(NC(=O)c2cccs2)cc1 | 64.7% (active)
Cc1ccc(C(=O)Nc2nnc(C3=COCCO3)o2)cc1C | 85.9% (active)
C/C(=N\NC(=O)c1cccc([N+](=O)[O-])c1)c1cccnc1 | -2.34% (inactive)
CCN(CC)S(=O)(=O)c1ccc(N(C)Cc2ccc(C(F)(F)F)cc2)nc1 | -5.95% (inactive)
O=C(Nc1nc2ccccc2s1)c1ccc2c(c1)OCO2 | -10.7% (inactive)
CCC(C)C(=O)Nc1cc([N+](=O)[O-])ccc1Cl (stereo not drawn) | -5.67% (inactive)
COc1ccc2nc(NC(=O)c3ccc(Br)s3)sc2c1 | 38.2% (inactive)
COc1ccc(C(=O)NC(=S)NNC(=O)CCc2ccccc2)cc1 | 9.14% (inactive)
O=S(=O)(c1cccc(-c2cn3ccccc3n2)c1)N1CCCC1 | -3.54% (inactive)
CSc1nc2ccccc2c(=O)n1Cc1ccc(F)cc1 | 18.7% (inactive)
O=C(NCc1ccccc1)C(c1ccco1)N(C(=O)c1csnn1)c1ccccc1F (stereo not drawn) | 1.53% (inactive)

Structure (SMILES) | inhibition
Cc1ccc(CNCc2ccc3c(c2)OCO3)c(C)c1 | 0.677% (inactive)
FC(F)Oc1ccccc1C1CC(c2ccc(Br)s2)Nc2ncnn21 (stereo not drawn) | 59.5% (active)
Cc1cc(C)c(S(=O)(=O)Nc2c(C)n(C)n(-c3ccccc3)c2=O)cc1[N+](=O)[O-] | 4.05% (inactive)
CCOC(=O)C1(Cc2cccc(OC)c2)CCCN(C(=O)CCSC)C1 (stereo not drawn) | 1.89% (inactive)
CCC(NC(=O)C1CCCC1)c1ccc(C)cc1 (stereo not drawn) | 5.2% (inactive)
NS(=O)(=O)c1ccc(NC(=S)NC(=O)c2cccc(Br)c2)cc1 | 0.49% (inactive)
C=CCC(C(=O)c1ccccc1)[N+](C)(C)CC=C (stereo not drawn) | 2.59% (inactive)
N#C/C(=C(\O)C(F)(F)F)c1nnc2n1CCCCC2 | 7.62% (inactive)
O=C(c1cccs1)N(Cc1cc2ccccc2[nH]c1=O)CC1CCCO1 (stereo not drawn) | -2.88% (inactive)
COc1ccc(S(=O)(=O)NCC(=O)NC2CC2)cc1OC | -2.16% (inactive)
Cc1ccc(-c2csc(NNC(=O)c3ccccc3)n2)cc1 | 55.1% (active)
CCCCC(NS(=O)(=O)c1ccc(C)cc1)C(=O)Oc1ccc2c3c(c(=O)oc2c1)CCC3 (stereo not drawn) | 8.5% (inactive)
O=C(Nc1nnc(-c2ccc(Cl)cc2)o1)c1ccccc1Br | 93.9% (active)
CCn1c(NC(=O)c2nn(C)cc2Br)nc2ccccc21 | -1.42% (inactive)
Cc1ccccc1NC(=O)CSc1nc2ccc(Nc3nc(N4CCOCC4)nc(N4CCOCC4)n3)cc2s1 | 15.9% (inactive)
CCO[C@@H]1OC(C(N)=O)=C[C@H](c2ccc(Br)cc2)[C@H]1CCCO | 0.82% (inactive)
O=C(NCCOc1ccccc1F)Nc1ccc(Br)cc1 | -7.4% (inactive)
Cc1nn(CCCC(=O)NCc2ccccc2Cl)c(=O)c2nccn12 | -6.9% (inactive)
O=C(N/N=C/c1cc([N+](=O)[O-])ccc1O)/C(=C\c1cccs1)NC(=O)c1ccccc1 | 83.5% (active)
CCOC(=O)c1cnc(-c2ccccc2)nc1Oc1ccc(C)cc1 | 20.4% (inactive)
O=C(c1ccccc1)N1N=C(c2ccccc2O)CC1c1ccc(Br)cc1 (stereo not drawn) | 18.1% (inactive)
